# Reference: the supplement of paper PMC8728848
# The sample as a whole holds a higher share of the strongest signals than the screen did.
# Key:
# Test in all cases: glycan array binding signal (z-score within array); higher = stronger binding
# Conditions in all cases: glycan notation: IUPAC condensed, linker removed
# [1] = target: GlcNAc(a1-4)Gal(b1-4)GlcNAc(b1-3)Gal(b1-4)[Fuc(a1-3)]GlcNAc(b1-3)Gal(b1-4)[Fuc(a1-3)]GlcNAc
# Method in brief: (§1)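 Arrays were curated from the Consortium for Functional Glycomics database, 3228 in total, and kept only where the protein sequence was available. Binding is expressed as a within-array Z-score. This score was averaged across arrays of the same protein sequence at different concentrations or buffers and across linkers, and negative values can be read as non-binding.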
# [2] = target: GlcNAc(b1-2)Gal(b1-3)GalNAc
# Method in brief: as §1
# [3] = target: GlcNAc(b1-2)[GlcNAc(b1-4)]Man(a1-3)[GlcNAc(b1-4)][GlcNAc(b1-2)[GlcNAc(b1-6)]Man(a1-6)]Man(b1-4)GlcNAc(b1-4)GlcNAc
# Method in brief: as §1
# [4] = target: GlcNAc(b1-3)Gal(b1-4)GlcNAc(b1-3)Gal(b1-4)GlcNAc(b1-3)Gal(b1-4)GlcNAc(b1-2)[GlcNAc(b1-3)Gal(b1-4)GlcNAc(b1-3)Gal(b1-4)GlcNAc(b1-3)Gal(b1-4)GlcNAc(b1-6)]Man(a1-6)[GlcNAc(b1-3)Gal(b1-4)GlcNAc(b1-3)Gal(b1-4)GlcNAc(b1-3)Gal(b1-4)GlcNAc(b1-2)Man(a1-3)]Man(b1-4)GlcNAc(b1-4)[Fuc(a1-6)]GlcNAc
# Method in brief: as §1
# [5] = target: GlcNAc(b1-3)Gal(b1-4)GlcNAc(b1-3)Gal(b1-4)GlcNAc(b1-3)Gal(b1-4)GlcNAc(b1-3)Gal(b1-4)GlcNAc(b1-2)[GlcNAc(b1-3)Gal(b1-4)GlcNAc(b1-3)Gal(b1-4)GlcNAc(b1-3)Gal(b1-4)GlcNAc(b1-3)Gal(b1-4)GlcNAc(b1-6)]Man(a1-6)[GlcNAc(b1-3)Gal(b1-4)GlcNAc(b1-3)Gal(b1-4)GlcNAc(b1-3)Gal(b1-4)GlcNAc(b1-3)Gal(b1-4)GlcNAc(b1-2)Man(a1-3)]Man(b1-4)GlcNAc(b1-4)[Fuc(a1-6)]GlcNAc
# Method in brief: as §1
# [6] = target: GlcNAc(b1-4)GlcNAc(b1-4)GlcNAc(b1-4)GlcNAc(b1-4)GlcNAc
# Method in brief: as §1
# [7] = target: GlcNAc(b1-4)GlcNAc(b1-4)GlcNAc(b1-4)GlcNAc(b1-4)GlcNAc(b1-4)GlcNAc
# Method in brief: as §1
# [8] = target: Neu5Ac(a2-3)Gal(b1-3)GlcNAc(b1-2)[Neu5Ac(a2-3)Gal(b1-3)GlcNAc(b1-4)]Man(a1-6)[Neu5Ac(a2-3)Gal(b1-3)GlcNAc(b1-2)Man(a1-3)]Man(b1-4)GlcNAc(b1-4)GlcNAc
# Method in brief: as §1
# [9] = target: Neu5Ac(a2-3)Gal(b1-3)GlcNAc(b1-6)GalNAc
# Method in brief: as §1
# [10] = target: Neu5Ac(a2-3)Gal(b1-4)GlcNAc(b1-2)Man(a1-3)[Neu5Ac(a2-6)Gal(b1-4)GlcNAc(b1-2)Man(a1-6)]Man(b1-4)GlcNAc(b1-4)GlcNAc
# Method in brief: as §1
# [11] = target: Neu5Ac(a2-3)Gal(b1-4)[Fuc(a1-3)]GlcNAc(b1-6)[Gal(b1-3)]GalNAc
# Method in brief: as §1
# [12] = target: Neu5Ac(a2-3)Gal6S(b1-4)GlcNAc
# Method in brief: as §1
# [13] = target: Neu5Ac(a2-6)Gal(b1-4)GlcNAc(b1-2)Man(a1-3)[Neu5Ac(a2-6)Gal(b1-4)GlcNAc(b1-2)Man(a1-6)]Man(b1-4)GlcNAc(b1-4)GlcNAc
# Method in brief: as §1
# [14] = target: Neu5Ac(a2-6)Gal(b1-4)GlcNAc(b1-2)Man(a1-3)[Neu5Ac(a2-6)Gal(b1-4)GlcNAc(b1-2)Man(a1-6)]Man(b1-4)GlcNAc(b1-4)[Fuc(a1-6)]GlcNAc
# Method in brief: as §1
# [15] = target: Neu5Ac(a2-6)GalNAc(b1-4)GlcNAc6S
# Method in brief: as §1
# [16] = target: Neu5Ac(a2-8)Neu5Ac(a2-3)Gal(b1-3)GalNAc(b1-4)[Neu5Ac(a2-3)]Gal(b1-4)Glc
# Method in brief: as §1
# [17] = target: Neu5Ac(a2-8)Neu5Ac(a2-3)[GalNAc(b1-4)]Gal(b1-4)Glc
# Method in brief: as §1
# [18] = target: Neu5Ac(a2-8)Neu5Ac(a2-8)Neu5Ac(a2-3)[Gal(b1-3)GalNAc(b1-4)]Gal(b1-4)Glc
# Method in brief: as §1
# [19] = target: Neu5Ac(a2-8)Neu5Ac(a2-8)Neu5Ac(a2-8)Neu5Ac(a2-3)[GalNAc(b1-4)]Gal(b1-4)Glc
# Method in brief: as §1
# [20] = target: Neu5Ac(a2-8)Neu5Gc(a2-3)Gal(b1-4)GlcNAc
# Method in brief: as §1
binder,measurement,setting,value
OGAA (protein) MVQKESQATLEERESELSSNPAASAGASLEPPAAPAPGEDNPAGAGGAAVAGAAGGARRFLCGVVEGFYGRPWVMEQRKELFRRLQKWELNTYLYAPKDDYKHRMFWREMYSVEEAEQLMTLISAAREYEIEFIYAISPGLDITFSNPKEVSTLKRKLDQVSQFGCRSFALLFADIDHNMCAADKEVFSSFAHAQVSITNEIYQYLGEPETFLFCPTEYCGTFCYPNVSQSPYLRTVGEKLLPGIEVLWTGPKVVSKEIPVESIEEVSKIIKRAPVIWDNIHANDYDQKRLFLGPYKGRSTELIPRLKGVLTNPNCEFEANYVAIHTLATWYKSNMNGVRKDVVMTDSEDSTVSIQIKLENEGSDEDIETDVLYSPQMALKLALTEWLQEFGVPHQY,glycan array binding signal (z-score),[1],0.075
same,glycan array binding signal (z-score),[2],-0.094
same,glycan array binding signal (z-score),[3],-0.071
same,glycan array binding signal (z-score),[4],-0.048
same,glycan array binding signal (z-score),[5],-0.029
same,glycan array binding signal (z-score),[6],-0.126
same,glycan array binding signal (z-score),[7],-0.102
same,glycan array binding signal (z-score),[8],0.068
same,glycan array binding signal (z-score),[9],-0.047
same,glycan array binding signal (z-score),[10],-0.118
same,glycan array binding signal (z-score),[11],-0.025
same,glycan array binding signal (z-score),[12],-0.047
same,glycan array binding signal (z-score),[13],-0.079
same,glycan array binding signal (z-score),[14],-0.088
same,glycan array binding signal (z-score),[15],-0.012
same,glycan array binding signal (z-score),[16],-0.107
same,glycan array binding signal (z-score),[17],-0.086
same,glycan array binding signal (z-score),[18],-0.094
same,glycan array binding signal (z-score),[19],-0.107
same,glycan array binding signal (z-score),[20],-0.042
